Results filed as inconclusive are left out. Active and inactive are the calls of the source. Rule for the calls: active = hit-call score of the fitted dose curve at least 0.9, where 1 is the maximum; inconclusive = response in the unintended direction; inactive = score below 0.9.

The experiment is described as follows: CLD_ACTIN_24hr: CellzDirect (CLD) Gene Expression Assay for Baseline Control (Actin) at 24 hours (AID 2283670). The method, then: CLD_24hr is a cell-based, multiplexed-readout assay that uses hepatocyte, a human liver primary cell, with measurements taken at 24 hours after chemical dosing in a 96-well plate.CLD_ACTIN_24hr is one of 16 assay component(s) measured or calculated from the CLD_24hr assay. It is designed to make measurements of mRNA induction, a form of inducible reporter, as detected with chemiluminescence signals by Quantitative Nuclease Protection Assay (qNPA) technology.Data from the assay component CLD_ACTIN_24hr was analyzed at the endpoint, CLD_ACTIN_24hr, in the positive analysis fitting direction relative to DMSO as the negative control and baseline of activity. Using a type of inducible reporter, gain-of-signal activity can be used to understand changes in the reporter gene as they relate to the gene ACTA1. Furthermore, this assay endpoint can be referred to as a secondary readout, because this assay has produced multiple assay endpoints where this one serves a background control function. To generalize the intended target to other relatable targets, this assay endpoint is annotated to the background measurement intended target family, where subfamily is baseline control.
Human hepatocyte cultures were treated daily for two consecutive days with fresh dosing solutions containing appropriate concentrations of the 320 ToxCast chemicals (chemical identities were blinded to CellzDirect and other ToxCast collaborators), vehicle control (0.2% DMSO), and positive control inducers as summarized in Table 1. Due to the large number of treatment groups and chemicals examined, the ToxCast chemicals were divided into two groups (spanning two independent cultures of hepatocytes from separate donor preparations (Hu778: ToxCast plates 1 and 2; Hu776: ToxCast plates 3 and 4). Each preparation of human hepatocyte cultures was treated with respective vehicle control, medium only control, set of six positive controls/reference chemicals for the five hepatic receptor pathways, and a subset of eight of the ToxCast chemicals (indoxacarb, pyrithiobac-sodium, norflurazon, cyhalofop-butyl, methomyl, thiram, acetochlor, and propiconazole). These replicate data, coupled with internal replicates designed within the blinded ToxCast chemical library, provided additional data to evaluate interindividual differences between hepatocyte preparations and their potential impact on chemical profiles.Cell morphology and integrity were evaluated using phase-contrast microscopy as an indicator of hepatocyte cell health (Tyson & Green, 1987). Cultures for each treatment group (i.e., media, vehicle [0.2% DMSO], positive control inducers [multiple concentrations], and the ToxCast chemicals [multiple concentrations]) were observed and cell morphology was assessed relative to vehicle control cultures at each harvest time point (0, 6, 24, or 48 h). […] Images were evaluated at the conclusion of the study to assess changes in cell integrity and account for the effects of chemical exposure on uncharacteristic changes in concentration-dependent gene expression profiles. The results from these determinations of apparent cytotoxicity were annotated (yes/no) alongside the corresponding qNPA data for reference.At the conclusion of each treatment period, hepatocyte cultures (96-well) were washed with 1 volume of HBSS, lysed by addition of 25 ul ArrayPlate lysis buffer (HTG, Tucson, AZ), and 70 ul/well of Denaturation Oil, denatured by incubation at 95C for 10 min, and frozen at approximately -70C until analysis by nuclease protection assay (qNPA) (Roberts et al., 2007). For qNPA analysis, cell lysates were thawed at 50C for approximately 30 min, qNPA probes were added, and samples were incubated at 95C for 10 min to begin the detection process by denaturing the target RNA, dissociating the duplexes and secondary structure hybridization. At the conclusion of the hybridization period, S1 nuclease reagent was added to each sample to digest all nonprotected nucleotides at 50C for 60-90 min. […]
Consider `COC(=O)c1ccccc1C(=O)OC`, for which the call was inactive.

On to `CCCC1COC(Cn2cncn2)(c2ccc(Cl)cc2Cl)O1` (stereo unspecified), for which the compound was classed as inactive.

For `CN(C)C(=S)SSC(=S)N(C)C`, the compound was classed as inactive.

As to `Oc1ccccc1-c1ccccc1`, the compound was called inactive.

As for `N#Cc1nn(-c2c(Cl)cc(C(F)(F)F)cc2Cl)c(N)c1S(=O)C(F)(F)F` (stereo unspecified), the compound was classed as inactive.

`CCCCNC(=O)n1c(NC(=O)OC)nc2ccccc21`: the result was inactive.

For `CC(C)C1(C)N=C(c2nc3ccccc3cc2C(=O)O)NC1=O` (stereo unspecified), the outcome was inactive.

For `C=CC1(C)OC(=O)N(c2cc(Cl)cc(Cl)c2)C1=O` (stereo unspecified), the call was inactive.

Consider `Cc1c(F)c(F)c(COC(=O)C2C(/C=C(\Cl)C(F)(F)F)C2(C)C)c(F)c1F` (stereo unspecified), for which the compound was called inactive.

Consider `COC(=O)C=C(C)OP(=O)(OC)OC`, for which the outcome was inactive.

On to `CCCCNC(=O)OCC#CI`, for which the outcome was inactive.

With `CCCCC(CC)COC(=O)c1ccccc1C(=O)OCC(CC)CCCC` (stereo unspecified), the compound was called inactive.

On to `CCNc1nc(Cl)nc(NC(C)C)n1`, for which the outcome was inactive.

On to `N#Cc1cc(Br)c(O)c(Br)c1`, for which the result was inactive.

As for `COC(=O)N(OC)c1ccccc1COc1ccn(-c2ccc(Cl)cc2)n1`, the compound was classed as inactive.

For `COc1nc(NC(C)C)nc(NC(C)C)n1`, the outcome was inactive.

`CNC(=S)S`: the outcome was inactive.

Consider `CCCCOC(=O)c1ccccc1C(=O)OCCCC`, for which the result was inactive.

For the compound `C=CCC1=C(C)C(OC(=O)C2C(C=C(C)C)C2(C)C)CC1=O` (stereo unspecified), the call was inactive.

With `CCNc1nc(Cl)nc(NCC)n1`, the outcome was inactive.

`COc1cnc(OC)n2nc(NS(=O)(=O)c3c(OCC(F)F)cccc3C(F)(F)F)nc12`: the outcome was inactive.

For `COc1nc(C)nc(NC(=O)NS(=O)(=O)c2ccccc2Cl)n1`, the compound was called inactive.

`Cc1ccc(-c2c(Cl)nc(C#N)n2S(=O)(=O)N(C)C)cc1`: the call was inactive.

For `OC(c1ccc(Cl)cc1)(c1cncnc1)c1ccccc1Cl` (stereo unspecified), the compound was called inactive.

On to `CCc1nn(C)c(C(=O)NCc2ccc(C(C)(C)C)cc2)c1Cl`, for which the compound was called inactive.

With `CS/C(C)=N/OC(=O)N(C)SN(C)C(=O)O/N=C(\C)SC`, the compound was classed as inactive.

For `COC(=O)C(C)Oc1ccc(Oc2ccc(Cl)cc2Cl)cc1` (stereo unspecified), the call was inactive.

With `CC(C)(C)c1ccc(CSc2cnn(C(C)(C)C)c(=O)c2Cl)cc1`, the compound was classed as inactive.

Take `N#CC(CCc1ccc(Cl)cc1)(Cn1cncn1)c1ccccc1` (stereo unspecified): the result was inactive.

As to `CC(Oc1ccc(Cl)cc1Cl)C(=O)O` (stereo unspecified), the compound was called inactive.

Turning to `CNC(=O)ON=CC(C)(C)SC`, the result was inactive.

Values taken from PubChem BioAssay (EPA / NIEHS).
